Reference: PubChem BioAssay (EPA / NIEHS)
Calls of active or inactive are those of the source. How the source made its calls: active means hit-call score of the fitted dose curve at least 0.9, where 1 is the maximum; inactive means score below 0.9.

Key:
[1] = read-out: CFLAR gene, CFLAR (gene 8837); test: LTEA_HepaRG_CFLAR: Life Technologies and Expression Analysis (LTEA) Assay for CFLAR gene using HepaRG (AID 2283455); details: mRNA level, 48 h; actives raise or lower the signal
How it was run: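 Transcript level by qRT-PCR (normalized to ACTB, GAPDH and POLR2A) after 48 h chemical exposure of HepaRG cells, top concentration 100 uM with half-log steps, 0.5% DMSO vehicle, duplicates; fitted bidirectionally against DMSO baseline.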

[2] = read-out: Forkhead box O1 (FOXO1), FOXO1 (gene 2308); test: LTEA_HepaRG_FOXO1: Life Technologies and Expression Analysis (LTEA) Assay for Forkhead box O1 (FOXO1) using HepaRG (AID 2283456); details: mRNA level, 48 h; actives raise or lower the signal
How it was run: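 FOXO1 transcript quantified by qRT-PCR after 48 h chemical exposure (top 100 uM, half-log steps, 0.5% DMSO) of HepaRG cells, housekeeping-normalized (ACTB/GAPDH/POLR2A). Changes fitted in both directions relative to vehicle.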

[3] = read-out: growth arrest and DNA damage 45 (GADD45A), GADD45A (gene 1647); test: LTEA_HepaRG_GADD45A: Life Technologies and Expression Analysis (LTEA) Assay for growth arrest and DNA damage 45 (GADD45A) using HepaRG (AID 2283458); details: mRNA level, 48 h; actives raise or lower the signal
How it was run: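 HepaRG, 48 h exposure, 8 conc. (top 100 uM, half-log steps), 0.5% DMSO vehicle, duplicates. Read-out: qRT-PCR mRNA level, housekeeping-normalized (ACTB/GAPDH/POLR2A). Curves fit bidirectionally vs DMSO baseline.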

[4] = read-out: Forkhead box O3 (FOXO3), FOXO3 (gene 2309); test: LTEA_HepaRG_FOXO3: Life Technologies and Expression Analysis (LTEA) Assay for Forkhead box O3 (FOXO3) using HepaRG (AID 2283459); details: mRNA level, 48 h; actives raise or lower the signal
How it was run: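 FOXO3 transcript measured by qRT-PCR (normalized to ACTB, GAPDH, POLR2A) after 48 h exposure of HepaRG cells in serum-free induction medium. Duplicates, eight half-log concentrations up to 100 uM, 0.5% DMSO; gain or loss fitted against DMSO.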

[5] = read-out: ABC Transporter (ABCB1), ABCB1 (gene 5243); test: LTEA_HepaRG_ABCB1: Life Technologies and Expression Analysis (LTEA) Assay for ABC Transporter (ABCB1) using HepaRG (AID 2283460); details: mRNA level, 48 h; actives raise or lower the signal
How it was run: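 ABCB1 transcript level measured by TaqMan qRT-PCR against three housekeeping genes after 48 h chemical exposure of differentiated HepaRG cells. Top concentration 100 uM, half-log steps, eight points, 0.5% DMSO vehicle; bidirectional fit relative to DMSO.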

[6] = read-out: growth arrest and DNA damage 45 (GADD45B), GADD45B (gene 4616); test: LTEA_HepaRG_GADD45B: Life Technologies and Expression Analysis (LTEA) Assay for growth arrest and DNA damage 45 (GADD45B) using HepaRG (AID 2283461); details: mRNA level, 48 h; actives raise or lower the signal
How it was run: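 Human HepaRG monolayers receive chemicals for 48 h at eight half-log concentrations, highest 100 uM, in 0.5% DMSO. Expression is measured by TaqMan qRT-PCR and normalized to ACTB, GAPDH and POLR2A.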

[7] = read-out: ABC Transporter (ABCC3), ABCC3 (gene 8714); test: LTEA_HepaRG_ABCC3: Life Technologies and Expression Analysis (LTEA) Assay for ABC Transporter (ABCC3) using HepaRG (AID 2283462); details: mRNA level, 48 h; actives raise or lower the signal
How it was run: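 Transcriptional change of ABCC3 in HepaRG after 48 h treatment, determined by qRT-PCR normalized to endogenous controls. Concentrations spanned eight half-log steps to 100 uM in 0.5% DMSO.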

[8] = read-out: ABC Transporter (ABCC2), ABCC2 (gene 1244); test: LTEA_HepaRG_ABCC2: Life Technologies and Expression Analysis (LTEA) Assay for ABC Transporter (ABCC2) using HepaRG (AID 2283464); details: mRNA level, 48 h; actives raise or lower the signal
How it was run: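 After plating and 48 h culture, HepaRG medium is replaced with serum-free induction medium and chemicals are added (8 concentrations, max 100 uM, 0.5% DMSO) for 48 h. Total RNA then undergoes qRT-PCR for ABCC2 with housekeeping normalization.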

[9] = read-out: ABC Transporter (ABCB11), ABCB11 (gene 8647); test: LTEA_HepaRG_ABCB11: Life Technologies and Expression Analysis (LTEA) Assay for ABC Transporter (ABCB11) using HepaRG (AID 2283463); details: mRNA level, 48 h; actives raise or lower the signal
How it was run: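 ABCB11 transcript levels quantified by TaqMan qRT-PCR against three housekeeping genes after 48 h chemical exposure of HepaRG cultures. Concentrations up to 100 uM in half-log steps, 0.5% DMSO vehicle; both induction and suppression scored.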

[10] = CEETOX_H295R_TESTO: CeeTox H295R High-throughput Steroidogenesis Assay for Testosterone (TESTO) (AID 2283457); details: actives raise or lower the signal
How it was run: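 Steroidogenesis in H295R cells following OECD 456 with minor changes; 48 h exposure. Medium testosterone by HPLC-MS/MS, DMSO as baseline, with MTT viability run in parallel.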

Measured: AC50

CCCCCCCCCCCCO
inactive: [1] | [2] | [3] | [4] | [5] | [6] | [7] | [8]

COc1ccc2cc(S(=O)(=O)N[C@H](CC(=O)N[C@H](Cc3ccc(CN4[C@H](C)CCC[C@@H]4C)cc3)C(=O)N(C)C(C)C)c3ccc4c(c3)OCO4)ccc2c1
inactive: [4]
active: [1] 15.1 µM | [2] 25.2 µM | [3] 25.9 µM | [5] 23.1 µM | [6] 47.8 µM | [7] 11.2 µM | [8] 16.2 µM

COCC(C)OCC(C)OCC(C)O (centres undefined)
inactive: [1] | [2] | [3] | [4] | [5] | [6] | [7] | [9] | [8]

CCCCCCCCN(C)CCCCCCCC
inactive: [1] | [2] | [10] | [3] | [4] | [5] | [6] | [7] | [8]

CC1=CC(=O)/C(=C(/C)O)C(=O)O1
inactive: [1] | [2] | [3] | [4] | [5] | [6] | [7] | [9] | [8]

CCCOC(=O)c1cc(O)c(O)c(O)c1
inactive: [1] | [2] | [3] | [4] | [6] | [7]
active: [5] 4.06 µM | [8] 6.03 µM

Cc1c2ccccc2c(C)c2c1ccc1ccccc12
active: [2] 75 µM | [3] 61.9 µM | [4] 13 µM | [6] 50 µM | [7] 12.7 µM
inactive: [10] | [5] | [8]

CN(C)c1ccc(C(=C2C=CC(=[N+](C)C)C=C2)c2ccc(N(C)C)cc2)cc1
active: [1] 29.6 µM | [2] 10.1 µM | [3] 50 µM | [4] 17.4 µM | [5] 12.9 µM | [6] 3.56 µM | [7] 85.8 µM | [9] 3.65 µM | [8] 18.8 µM

C[C@]12CC[C@@H]3c4ccc(O)cc4CC[C@H]3[C@@H]1CC[C@H]2O
inactive: [1] | [2] | [3] | [4] | [5] | [6] | [7] | [8]

CCN(Cc1cccc(S(=O)(=O)O)c1)c1ccc(C(=C2C=CC(=[N+](CC)Cc3cccc(S(=O)(=O)O)c3)C=C2)c2ccccc2S(=O)(=O)[O-])cc1
inactive: [1] | [2] | [3] | [4] | [5] | [6] | [7] | [9] | [8]

O=C(O)c1ccccc1-n1cc(C(=O)O)c(=O)c2cc(Nc3c(F)cc(F)cc3Cl)c(Cl)cc21
active: [3] 0.00848 µM | [5] 15.5 µM | [8] 10.6 µM
inactive: [1] | [2] | [4] | [6] | [7]

CCCCOC(=O)CC(CC(=O)OCCCC)(OC(C)=O)C(=O)OCCCC
inactive: [1] | [2] | [3] | [4] | [5] | [6] | [7] | [8]

NC(=O)c1nc(-c2cccc(-c3cc(F)ccc3OCC(F)(F)C(F)(F)F)c2)n[nH]1
inactive: [1] | [2] | [10] | [3] | [5]
active: [4] 50 µM | [6] 77.2 µM | [7] 84 µM | [8] 89.8 µM

O=C(OCCCCCCOC(=O)c1ccccc1)c1ccccc1
inactive: [1] | [2] | [3] | [4] | [5] | [6] | [7] | [8]

O=C(O)Cn1c(=O)n(Cc2ccc(Br)cc2F)c(=O)c2ccc(Cl)cc21
inactive: [1] | [2] | [10] | [3] | [4] | [6] | [7] | [9] | [8]
active: [5] 9.92 µM

COc1cc(C(=O)NC2CCN(C)CC2)ccc1Nc1ncc2c(n1)N(C1CCCC1)CC(F)(F)C(=O)N2C
active: [1] 14.4 µM | [2] 11.5 µM | [3] 4.65 µM | [5] 6.41 µM | [6] 25.4 µM | [7] 46.5 µM | [9] 4.65 µM | [8] 21.5 µM
inactive: [4]

COc1cccc([C@H](O)C2CCN(CCc3ccc(F)cc3)CC2)c1OC
active: [9] 26.6 µM
inactive: [1] | [2] | [3] | [4] | [5] | [6] | [7] | [8]

c1ccc2ccccc2c1
inactive: [1] | [2] | [3] | [4] | [5] | [6] | [7] | [8]
